Holding throughout (assay): yeast three-hybrid, YBZ-1, SC-Leu-His + 0.5 mM 3-AT, 4 days
Common to all, as to conditions: tags: N-Gal4 AD-HA kept; label: inside an RPR1-promoter hybrid RNA with tandem MS2 sites; ssRNA

In assay [1] the target is PUM1 PUF domain R1-GLR (Homo sapiens, UniProt Q14671 828-1176, S863G;R864L;Q867R). The method in brief: (§1)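 Pumilio-1 PUF domain libraries, randomized (NNK) at the three base-contacting residues of each repeat, were co-expressed with matching RNA elements from a centromeric plasmid in strain YBZ-1 (LexA–MS2 coat fusion, HIS3 reporter). Transformants were plated on SC-Leu (input) and SC-Leu-His + 0.5 mM 3-AT (selection) for four days, and repeat regions were PCR-amplified and Illumina-sequenced. The interaction score is the log2 change in variant frequency from input to selection, with pseudocount 1 where absent.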
Chain of PUM1 PUF domain R1-GLR (Q14671 828-1176 S863G/R864L/Q867R): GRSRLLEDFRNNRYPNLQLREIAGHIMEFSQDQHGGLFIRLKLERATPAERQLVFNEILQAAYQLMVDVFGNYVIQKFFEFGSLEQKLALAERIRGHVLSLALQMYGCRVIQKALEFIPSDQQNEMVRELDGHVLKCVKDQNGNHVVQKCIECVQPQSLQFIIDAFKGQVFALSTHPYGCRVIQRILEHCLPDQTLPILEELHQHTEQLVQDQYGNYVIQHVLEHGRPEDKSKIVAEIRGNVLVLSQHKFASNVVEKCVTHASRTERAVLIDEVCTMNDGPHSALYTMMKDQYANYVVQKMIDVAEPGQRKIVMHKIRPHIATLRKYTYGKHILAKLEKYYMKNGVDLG

Assay [2] has as its target PUM1 PUF domain R3-IWA (Homo sapiens, UniProt Q14671 828-1176, C935I;R936W;Q939A). The method in brief: as §1
Assay [3] concerns the target PUM1 PUF domain R4-WGC (Homo sapiens, UniProt Q14671 828-1176, N971W;H972G;Q975C). The method in brief: as §1
Assay [4] deals with PUM1 PUF domain R5-CHG (Homo sapiens, UniProt Q14671 828-1176, R1008H;Q1011G). The method in brief: as §1
Chain of PUM1 PUF domain R5-CHG (Q14671 828-1176 R1008H/Q1011G): as the sequence (Q14671 828-1176 S863G/R864L/Q867R) above, with G36S, L37R, R40Q, R181H, Q184G counted along it
Assay [5] has as its target PUM1 PUF domain R5-RQS (Homo sapiens, UniProt Q14671 828-1176, C1007R;R1008Q;Q1011S). The procedure, abridged:
as §1

In assay [6] the target is PUM1 PUF domain R5-RRL (Homo sapiens, UniProt Q14671 828-1176, C1007R;Q1011L). The procedure, abridged:
as §1

Assay [7] concerns the target PUM1 PUF domain R5-QWN (Homo sapiens, UniProt Q14671 828-1176, C1007Q;R1008W;Q1011N). The procedure, abridged: as §1
In assay [8] the target is PUM1 PUF domain R4-VSI (Homo sapiens, UniProt Q14671 828-1176, N971V;H972S;Q975I). The procedure, abridged:
as §1

Assay [9] has as its target PUM1 PUF domain R8-RFV (Homo sapiens, UniProt Q14671 828-1176, N1122R;Y1123F;Q1126V). The method in brief: as §1

The record followed here is paper PMC8384837, “Expanding the binding specificity for RNA recognition by a PUF domain”.

Chain of PUM1 PUF domain R5-RQS (Q14671 828-1176 C1007R/R1008Q/Q1011S): as the sequence (Q14671 828-1176 S863G/R864L/Q867R) above, with G36S, L37R, R40Q, C180R, R181Q, Q184S counted along it
Chain of PUM1 PUF domain R5-RRL (Q14671 828-1176 C1007R/Q1011L): as the sequence (Q14671 828-1176 S863G/R864L/Q867R) above, with G36S, L37R, R40Q, C180R, Q184L counted along it
Chain of PUM1 PUF domain R4-WGC (Q14671 828-1176 N971W/H972G/Q975C): as the sequence (Q14671 828-1176 S863G/R864L/Q867R) above, with G36S, L37R, R40Q, N144W, H145G, Q148C counted along it
Chain of PUM1 PUF domain R3-IWA (Q14671 828-1176 C935I/R936W/Q939A): as the sequence (Q14671 828-1176 S863G/R864L/Q867R) above, with G36S, L37R, R40Q, C108I, R109W, Q112A counted along it
Chain of PUM1 PUF domain R4-VSI (Q14671 828-1176 N971V/H972S/Q975I): as the sequence (Q14671 828-1176 S863G/R864L/Q867R) above, with G36S, L37R, R40Q, N144V, H145S, Q148I counted along it
Chain of PUM1 PUF domain R5-QWN (Q14671 828-1176 C1007Q/R1008W/Q1011N): as the sequence (Q14671 828-1176 S863G/R864L/Q867R) above, with G36S, L37R, R40Q, C180Q, R181W, Q184N counted along it
Chain of PUM1 PUF domain R8-RFV (Q14671 828-1176 N1122R/Y1123F/Q1126V): as the sequence (Q14671 828-1176 S863G/R864L/Q867R) above, with G36S, L37R, R40Q, N295R, Y296F, Q299V counted along it

As to “GGCUAGAACUAGUGGAUCCCCCGGCGCCCGGCGGCUCGAGCCCGGGUAAGUGUAAAUUGUCUGCAUGCCGCCGGGCGCCAUGCCUGCAGGUCGACUCUAGAAAACAUG”, the binding signal in assay [1] was 2.9 log2 enrichment (interaction score).

“GGCUAGAACUAGUGGAUCCCCCGGCGCCCGGCGGCUCGAGCCCGGGUAAGUGUAAGUAGUCUGCAUGCCGCCGGGCGCCAUGCCUGCAGGUCGACUCUAGAAAACAUG”: in assay [2], the binding signal was 5.56 log2 enrichment (interaction score).

In the case of “GGCUAGAACUAGUGGAUCCCCCGGCGCCCGGCGGCUCGAGCCCGGGUAAGUGUAUAUAGUCUGCAUGCCGCCGGGCGCCAUGCCUGCAGGUCGACUCUAGAAAACAUG”, in assay [3], the binding signal is 4.53 log2 enrichment (interaction score).

“GGCUAGAACUAGUGGAUCCCCCGGCGCCCGGCGGCUCGAGCCCGGGUAAGUGUUAAUAGUCUGCAUGCCGCCGGGCGCCAUGCCUGCAGGUCGACUCUAGAAAACAUG”: the binding signal was 3.47 log2 enrichment (interaction score) in [4], 5.24 log2 enrichment (interaction score) in assay [5] and 4.45 log2 enrichment (interaction score) in assay [6].

In the case of “GGCUAGAACUAGUGGAUCCCCCGGCGCCCGGCGGCUCGAGCCCGGGUAAGUGUACAUAGUCUGCAUGCCGCCGGGCGCCAUGCCUGCAGGUCGACUCUAGAAAACAUG”, in assay [3], the binding signal was 1.65 log2 enrichment (interaction score).

Consider “GGCUAGAACUAGUGGAUCCCCCGGCGCCCGGCGGCUCGAGCCCGGGUAAGUGUCAAUAGUCUGCAUGCCGCCGGGCGCCAUGCCUGCAGGUCGACUCUAGAAAACAUG”, for which the binding signal is 1.6 log2 enrichment (interaction score) in [4], 4.99 log2 enrichment (interaction score) in assay [5] and 3.98 log2 enrichment (interaction score) in [6].

In the case of “GGCUAGAACUAGUGGAUCCCCCGGCGCCCGGCGGCUCGAGCCCGGGUAAGUGUGAAUAGUCUGCAUGCCGCCGGGCGCCAUGCCUGCAGGUCGACUCUAGAAAACAUG”, the binding signal was 4.78 log2 enrichment (interaction score) in [7], 1.05 log2 enrichment (interaction score) in [5] and 1.14 log2 enrichment (interaction score) in assay [6].

As for “GGCUAGAACUAGUGGAUCCCCCGGCGCCCGGCGGCUCGAGCCCGGGUAAGUGUAAAUAGUCUGCAUGCCGCCGGGCGCCAUGCCUGCAGGUCGACUCUAGAAAACAUG”, the binding signal in [4] is 3.32 log2 enrichment (interaction score); in [8], 2.13 log2 enrichment (interaction score); in assay [5] it was 1.32 log2 enrichment (interaction score); in [3] it was 2.66 log2 enrichment (interaction score); in [6], 1.79 log2 enrichment (interaction score); in assay [9], 6.16 log2 enrichment (interaction score). Further, the binding signal in [2] was 5.07 log2 enrichment (interaction score).
